# Results published in PubChem BioAssay (NCI).
# About 83,000 compounds went through this panel and 20% of them were active in at least one assay; those are over-represented in the sample as a whole.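 Note: values are percent growth. 100 is the growth of untreated cells, values between 100 and 0 indicate rising inhibition; between -100 and 0 indicates cell death.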 Active and inactive are the calls of the source. The calls were made as follows: active = growth percent below 10; inactive = the rest.
# What was measured:
# Test in all cases: NCI-60 one-dose screen, 48 h (100 = growth as untreated, 0 = no growth, -100 = all killed)
# HCT-15 colon = settings: 10 µM unless noted
# SNB-75 CNS = settings: 10 µM
# SNB-19 CNS = settings: 10 µM unless noted
# U251 CNS = settings: 10 µM unless noted
# PC-3 prostate = settings: 10 µM unless noted
# SK-MEL-5 melanoma = settings: 10 µM unless noted
# UACC-62 melanoma = settings: 10 µM unless noted
# LOX IMVI melanoma = settings: 10 µM unless noted
# SK-MEL-28 melanoma = settings: 10 µM unless noted
# EKVX NSCLC = settings: 10 µM unless noted
# SN12C renal = settings: 10 µM unless noted
# UO-31 renal = settings: 10 µM unless noted
# TK-10 renal = settings: 10 µM unless noted
# ACHN renal = settings: 10 µM unless noted
# CAKI-1 renal = settings: 10 µM unless noted
# A498 renal = settings: 10 µM unless noted
# CCRF-CEM leukemia = settings: 10 µM unless noted
# MOLT-4 leukemia = settings: 10 µM unless noted
# SK-MEL-2 melanoma = settings: 10 µM unless noted
# HT29 colon = settings: 10 µM unless noted
SMILES,growth (HCT-15 colon),growth (SNB-75 CNS),growth (SNB-19 CNS),growth (U251 CNS),growth (PC-3 prostate),growth (SK-MEL-5 melanoma),growth (UACC-62 melanoma),growth (LOX IMVI melanoma),growth (SK-MEL-28 melanoma),growth (EKVX NSCLC),growth (SN12C renal),growth (UO-31 renal),growth (TK-10 renal),growth (ACHN renal),growth (CAKI-1 renal),growth (A498 renal),growth (CCRF-CEM leukemia),growth (MOLT-4 leukemia),growth (SK-MEL-2 melanoma),growth (HT29 colon)
CC1=C(C#N)C(=O)NC(C)C1 (centres undefined),101% (inactive),111% (inactive),103% (inactive),105% (inactive),94.9% (inactive),105% (inactive),104% (inactive),90.4% (inactive),101% (inactive),105% (inactive),99.9% (inactive),94.9% (inactive),106% (inactive),102% (inactive),103% (inactive),104% (inactive),102% (inactive),116% (inactive),–,–
COP(=O)(OC)/C(=N\NS(=O)(=O)c1ccc(C)cc1)c1ccccc1,112% (inactive),–,94.7% (inactive),105% (inactive),86.5% (inactive),97.9% (inactive),96.7% (inactive),102% (inactive),110% (inactive),97.7% (inactive),105% (inactive),92.6% (inactive),88% (inactive),101% (inactive),62.1% (inactive),92.4% (inactive),124% (inactive),103% (inactive),110% (inactive),–
O=C1C2(c3ccccc3)C(c3ccccc3)=C(c3ccccc3)C1(c1ccccc1)C1CC=CC12 (centres undefined),–,83.4% (inactive),85.5% (inactive),89.4% (inactive),48.8% (inactive),85.8% (inactive),78.3% (inactive),85% (inactive),108% (inactive),–,86.1% (inactive),61.6% (inactive),118% (inactive),86.7% (inactive),52.6% (inactive),89.2% (inactive),–,84.4% (inactive),82.6% (inactive),81.8% (inactive)
COc1ccc(-c2cnnn2-c2nonc2-n2cccc2)cc1OC,–,51.3% (inactive),84.2% (inactive),56.8% (inactive),61.2% (inactive),55.6% (inactive),54.1% (inactive),44.2% (inactive),67.8% (inactive),–,68.5% (inactive),72.2% (inactive),69.6% (inactive),–,42.9% (inactive),56.3% (inactive),54.7% (inactive),18.1% (inactive),38% (inactive),12.3% (inactive)
Cn1c2ccc(Br)cc2c2c3c(c4c5ccccc5[nH]c4c21)C(=O)N(O)C3=O,–,-86.9% (active),-35.8% (active),-71% (active),-43.9% (active),-97.8% (active),-72.3% (active),-80.9% (active),-79.3% (active),–,-71.9% (active),-95.4% (active),-72.2% (active),-66.3% (active),-76.6% (active),-43.7% (active),–,-28% (active),-74.4% (active),-76.4% (active)
COc1cc(C(=O)/C=C/c2c(C)n([O-])c3ccc(C(F)(F)F)cc3[n+]2=O)cc(OC)c1OC,–,–,90.9% (inactive),87.1% (inactive),91.8% (inactive),102% (inactive),91.4% (inactive),88.4% (inactive),98.8% (inactive),115% (inactive),88.3% (inactive),47.1% (inactive),42.4% (inactive),53.6% (inactive),-11.9% (active),115% (inactive),36.6% (inactive),65.4% (inactive),95.5% (inactive),5.72% (active)
COC(=O)c1cc(=O)nc(N/N=C/c2ccco2)s1,–,96.2% (inactive),105% (inactive),104% (inactive),95.7% (inactive),99.6% (inactive),106% (inactive),101% (inactive),104% (inactive),–,102% (inactive),87.5% (inactive),118% (inactive),104% (inactive),–,99.5% (inactive),95.6% (inactive),94.9% (inactive),117% (inactive),106% (inactive)
C=C(C)[C@@H]1CC[C@]2(C(=O)N3CCNCC3)CC[C@]3(C)[C@H](CC[C@@H]4[C@@]5(C)C/C(=C/c6ccncc6)C(=O)C(C)(C)[C@@H]5CC[C@]43C)[C@@H]12,–,96.4% (inactive),99.5% (inactive),101% (inactive),94.4% (inactive),99.6% (inactive),103% (inactive),97.2% (inactive),–,–,106% (inactive),90.3% (inactive),102% (inactive),103% (inactive),95.6% (inactive),111% (inactive),101% (inactive),95.6% (inactive),107% (inactive),109% (inactive)
Cc1cccc(/C=N/Nc2cc(C)c3cccc(C)c3n2)n1,–,119% (inactive),92.7% (inactive),78.6% (inactive),51.6% (inactive),66.2% (inactive),87.1% (inactive),102% (inactive),94.8% (inactive),–,94.6% (inactive),76.5% (inactive),111% (inactive),92.1% (inactive),98.3% (inactive),97.7% (inactive),74% (inactive),67.9% (inactive),–,84.9% (inactive)
CN1CCN(Cc2ccc(NC(=O)c3nc4ccc5[nH]ncc5c4c4c3CCC4)cc2C(F)(F)F)CC1,–,96.3% (inactive),-76.7% (active),-93.7% (active),-64.8% (active),88.5% (inactive),-61.7% (active),-86.8% (active),–,–,-82.7% (active),-96.3% (active),-91.2% (active),-99.6% (active),-97.4% (active),84.6% (inactive),-9.12% (active),-38.7% (active),104% (inactive),-66% (active)
Oc1ccccc1/C=N/NC(=S)NC1CC2C=CC1C2 (centres undefined),35.5% (inactive),105% (inactive),–,59.4% (inactive),75.6% (inactive),78.3% (inactive),82.9% (inactive),44.9% (inactive),83.1% (inactive),95.3% (inactive),92.8% (inactive),49.8% (inactive),103% (inactive),73.6% (inactive),67.1% (inactive),96.2% (inactive),–,56.6% (inactive),–,–
COc1ccc2[nH]c(C(=O)OCc3ccc4c(Cl)cc(Cl)c(O)c4n3)cc2c1,–,-32.4% (active),53.2% (inactive),7.6% (active),-55.5% (active),-30.5% (active),-89.4% (active),-93.1% (active),–,–,-75.6% (active),-100% (active),-98.1% (active),-99.8% (active),-99.5% (active),10.5% (inactive),-9.99% (active),-18.5% (active),-11.4% (active),-80.3% (active)
NC(=N\N=C/c1ccc(O)cc1)/C(N)=N\N=C/c1ccc(O)cc1,–,94.4% (inactive),92.7% (inactive),72.3% (inactive),33.1% (inactive),28.7% (inactive),30.3% (inactive),28.7% (inactive),88.2% (inactive),65.5% (inactive),74.2% (inactive),28.5% (inactive),83.4% (inactive),–,41.5% (inactive),84.5% (inactive),–,-8.61% (active),59% (inactive),105% (inactive)
c1ccc(-c2nnc(-c3ccccn3)s2)nc1,–,70.4% (inactive),97.9% (inactive),–,93.8% (inactive),97.2% (inactive),95.7% (inactive),–,127% (inactive),79.6% (inactive),114% (inactive),76.3% (inactive),123% (inactive),–,50.1% (inactive),117% (inactive),80.8% (inactive),109% (inactive),104% (inactive),104% (inactive)
